# Values joined by “and” are separate entries in the source; they are usually repeats but may differ in a detail not shown here. Equal entries are not always repeated. Structures can show the parent of a compound that is named as a salt. Hit rate of the full screen: of about 5,800 compounds, about 620 (11%) showed activity. Shown is part of a subset that was picked to be rich in actives. Unmarked numbers belong to inactive results.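 The calls were made as follows: active = score above a cut-off or among the top three wells of a plate; in these data no inactive exceeds 0.85.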
# System: primary human hepatic stellate cells (donor 1)
# Assay: scaled lipid accumulation score (0 = DMSO-like, 1 = nortriptyline-like); higher = stronger HSC inactivation (lipid re-accumulation), active = hit call of the paper
# Settings: 48 h
# Experimental: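 Primary lipid accumulation screen in primary human hepatic stellate cell myofibroblasts (donor 1, passage 8) in 384-well plates. 100 nL of library compound was pin-transferred into 30 µL medium in duplicate, and cells were treated for 48 h. The 'Scaled' score combines distance from plate baseline, toxicity and reproducibility penalties, and is normalised to nortriptyline (positive) and DMSO (negative) controls on each plate. A hit is defined as scaled >0.85 or among the top 3 wells per plate.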
# [1] = library stock concentration: 3.33 mM
# [2] = library stock concentration: 10 mM
# [3] = library stock concentration: 80 uM
# [4] = library stock concentration: 400 uM
# [5] = library stock concentration: 2 mM
# [6] = library stock concentration: 1 mM
structure (smiles),measurement,setting,value
COc1c/c(=C2\C=c3ccccc3=N2)[nH]/c1=C\c1[nH]c(C)cc1C [Obatoclax Mesylate (GX15-070)],scaled lipid accumulation score,[1],0.602
same,scaled lipid accumulation score,[2],0.617
CNCCc1c[nH]c(CCC(c2ccccc2)c2ccccc2)n1.O=C(O)C(=O)O.O=C(O)C(=O)O [N-Methylhistaprodifen dioxalate salt],scaled lipid accumulation score,[2],1.02 (active)
CNCCc1ccccn1 [Betahistine 2HCl],scaled lipid accumulation score,[1],≤ 0
same,scaled lipid accumulation score,[2],≤ -0.001
CC(NCCC(c1ccccc1)c1ccccc1)c1ccccc1 (stereo not given) [Fendiline hydrochloride],scaled lipid accumulation score,,0.144
same,scaled lipid accumulation score,[2],0.431
CNCCc1ccccn1 [Betahistine mesylate],scaled lipid accumulation score,,0.122
CNCCc1ccccn1 [Betahistine hydrochloride],scaled lipid accumulation score,library stock concentration: 9.6 mM,≤ 0
CCCc1nc(C)c2c(=O)nc(-c3cc(S(=O)(=O)N4CCN(CC)CC4)ccc3OCC)[nH]n12,scaled lipid accumulation score,[2],≤ 0
CCCc1nc(C)c2c(=O)nc(-c3cc(S(=O)(=O)N4CCN(CC)CC4)ccc3OCC)[nH]n12 [Vardenafil HCl Trihydrate],scaled lipid accumulation score,[1],≤ 0
same,scaled lipid accumulation score,[2],0.473
COc1cc2ncnc(-n3nc(-c4ccccn4)nc3N)c2cc1OC,scaled lipid accumulation score,[3],≤ 0
same,scaled lipid accumulation score,[4],0.052
same,scaled lipid accumulation score,[5],0.101
same,scaled lipid accumulation score,[2],0.046
N[C@H]1C(O)O[C@H](CO)[C@@H](O)[C@@H]1O (stereo not given in full) [Glucosamine hydrochloride],scaled lipid accumulation score,library stock concentration: 9.3 mM,≤ -0.001
same,scaled lipid accumulation score,[2],0.034
"CCCCCC=CCC=CCC=CCC=CCCCCCC(=O)O [Adrenic acid (22:4, n-6)]",scaled lipid accumulation score,[6],≤ -0.01
CCCC(C(=O)OCCN(CC)CC)(c1ccccc1)c1ccccc1 [Proadifen hydrochloride],scaled lipid accumulation score,,0.228
same,scaled lipid accumulation score,library stock concentration: 5.1 mM,0.536
same,scaled lipid accumulation score,[2],0.511
"CCN(CC)CCOc1ccc(/C(=C(/Cl)c2ccccc2)c2ccccc2)cc1.O=C(O)CC(O)(CC(=O)O)C(=O)O [Clomiphene citrate (Z,E)]",scaled lipid accumulation score,,0.946 (active)
CCN(CC)CCOc1ccc(C(=C(Cl)c2ccccc2)c2ccccc2)cc1 [Clomifene citrate],scaled lipid accumulation score,[1],0.72
CCCC(C(=O)OCCN(CC)CC)(c1ccccc1)c1ccccc1 [SKF-525A hydrochloride],scaled lipid accumulation score,[2],0.355
CCN(CC)CCOc1ccc(C(=C(Cl)c2ccccc2)c2ccccc2)cc1.O=C(O)CC(O)(CC(=O)O)C(=O)O [Clomifene citrate],scaled lipid accumulation score,[2],1.12 (active)
CCN(CC)CCOC(=O)c1ccc(N)cc1 [Procaine HCl],scaled lipid accumulation score,[1],≤ 0
same,scaled lipid accumulation score,[2],≤ -0.001
CCN(CC)CCOCCOC(=O)C1(c2ccccc2)CCCC1 [Carbetapentane citrate],scaled lipid accumulation score,,0.595
same,scaled lipid accumulation score,[2],0.72 and 0.014 and 0.411
CCN(CC)CCOC(=O)c1ccc(N)cc1 [Procaine hydrochloride],scaled lipid accumulation score,,0.256
same,scaled lipid accumulation score,library stock concentration: 7.3 mM,≤ 0
same,scaled lipid accumulation score,[2],≤ 0
COc1ccc(C(Cl)=C(c2ccc(OC)cc2)c2ccc(OC)cc2)cc1 [Chlorotrianisene],scaled lipid accumulation score,,≤ 0
same,scaled lipid accumulation score,library stock concentration: 5.3 mM,0.022
same,scaled lipid accumulation score,[2],≤ 0
CCN(CC)CCOc1ccc(C(=C(Cl)c2ccccc2)c2ccccc2)cc1 [Clomiphene citrate],scaled lipid accumulation score,library stock concentration: 4.9 mM,0.705
same,scaled lipid accumulation score,[2],≤ 0
CCN(CC)CCOCCOC(=O)C(CC)(CC)c1ccccc1.O=C(O)CC(O)(CC(=O)O)C(=O)O,scaled lipid accumulation score,[2],0.866 (active)
CCN(CC)CCOCCOC(=O)C1(c2ccccc2)CCCC1 [Pentoxyverine Citrate],scaled lipid accumulation score,[1],≤ 0
same,scaled lipid accumulation score,[2],0.424
CCN(CC)CCOc1ccc(C(=C(Cl)c2ccccc2)c2ccccc2)cc1.O=C(O)CC(O)(CC(=O)O)C(=O)O [Clomid],scaled lipid accumulation score,[2],0.963 (active)
CC(C)[C@H]1c2ccc(F)cc2CC[C@@]1(CCN(C)CCCc1nc2ccccc2[nH]1)OC(=O)C1CC1 [NNC 55-0396 dihydrochloride],scaled lipid accumulation score,[2],0.432
CC(C)[C@H]1c2ccc(F)cc2CC[C@@]1(CCN(C)CCCc1nc2ccccc2[nH]1)OC(=O)C1CC1,scaled lipid accumulation score,[2],≤ -0.055
COc1ccc(-c2nc3cc(F)ccc3s2)cc1OC,scaled lipid accumulation score,[6],≤ 0
C=C1C[C@]23C[C@@]1(O)CC[C@H]2[C@@]12C=C[C@H](O)[C@@](C)(C(=O)O1)[C@H]2[C@@H]3C(=O)O [Gibberellic acid],scaled lipid accumulation score,,≤ 0
Cc1cc(I)ccc1Nc1c(C(=O)NOCC2CC2)cc(F)c(F)c1F,scaled lipid accumulation score,[2],≤ -0.001
CCc1cc2c(c(CC)n1)CCC(=O)N2Cc1ccc(-c2ccccc2-c2nn[nH]n2)cc1 [ZD 7155 hydrochloride],scaled lipid accumulation score,[2],0.009
CCCCCCCCCCCCCCC[C@@H](O)[C@H](CO)NC(=O)CCCCCCC [C8 Dihydroceramide],scaled lipid accumulation score,[6],≤ -0.021
CN(CCCOc1ccc(Cc2ccccc2)cc1)CCC(=O)O,scaled lipid accumulation score,[2],≤ 0
CCN(CC)CCOC(=O)C(c1ccccc1)c1ccccc1 [Adiphenine HCl],scaled lipid accumulation score,[1],≤ 0
same,scaled lipid accumulation score,[2],≤ 0
CCN(CC)CCOc1ccc(Cc2ccccc2)cc1.O=C(O)/C=C/C(=O)O [DPPE fumarate],scaled lipid accumulation score,[2],0.879 (active)
CCN(CC)CCOC(=O)C(c1ccccc1)c1ccccc1 [Adiphenine hydrochloride],scaled lipid accumulation score,,≤ 0
same,scaled lipid accumulation score,library stock concentration: 5.7 mM,0.005
same,scaled lipid accumulation score,[2],0.111
COc1ccc2c(c1)c(CC(=O)Nc1cccnc1)c(C)n2C(=O)c1ccc(Cl)cc1 [N-(3-pyridyl)-Indomethacin amide],scaled lipid accumulation score,[6],0.198
CCCc1ccc(C(=O)Oc2ccc(C#N)cc2)cc1,scaled lipid accumulation score,[2],0.011
CN(C)C(=O)CCSC(SCCC(=O)O)c1cccc(/C=C/c2ccc3ccc(Cl)cc3n2)c1 (stereo not given) [MK 571 (sodium salt)],scaled lipid accumulation score,[6],≤ 0
CCOc1cc2ncc(C#N)c(Nc3ccc(F)c(Cl)c3)c2cc1NC(=O)C=CCN(C)C,scaled lipid accumulation score,[2],1.13 (active)
CCOc1cc2ncc(C#N)c(Nc3ccc(F)c(Cl)c3)c2cc1NC(=O)C=CCN(C)C [Pelitinib (EKB-569)],scaled lipid accumulation score,[1],1.01 (active)
CCOc1cc(C(=O)Nc2ccc(Cl)c(-c3nc4ccccc4[nH]3)c2)cc(OCC)c1OCC,scaled lipid accumulation score,[2],0.438
CCOc1cc2ncc(C#N)c(Nc3ccc(F)c(Cl)c3)c2cc1NC(=O)/C=C/CN(C)C,scaled lipid accumulation score,[3],0.071
same,scaled lipid accumulation score,[4],≤ -0.009
same,scaled lipid accumulation score,[5],0.269
CCOc1cc2ncc(C#N)c(Nc3ccc(F)c(Cl)c3)c2cc1NC(=O)/C=C/CN(C)C [Pelitinib (EKB-569)],scaled lipid accumulation score,[2],0.498
CCOc1cc2ncc(C#N)c(Nc3ccc(OCc4ccccn4)c(Cl)c3)c2cc1NC(=O)/C=C/CN(C)C,scaled lipid accumulation score,[3],≤ 0
same,scaled lipid accumulation score,[4],≤ 0
same,scaled lipid accumulation score,[5],0.107
same,scaled lipid accumulation score,[2],0.02
